Molecules are shown by their SMILES. For part of these data: Results with a measured potency or affinity are listed apart. Active and inactive are the calls of the source. No rule for the calls is given here.
For efficacy in this document: 0% is about no effect.

The conditions of the first test: Ebola virus entry assay, green fluorescence channel.
Regarding `CC(=O)O[C@@H]1CC2C3CCc4cc(OC(=O)c5ccccc5)ccc4C3CCC2(C)[C@H]1OC(C)=O` (stereo partly drawn), the efficacy was 11.6% (inactive).

On to `CCOc1ccccc1OCC1CNCCO1` (stereo not drawn), for which the efficacy was 47.7% (inactive).

For `N=C(N)N`, the efficacy is 19.5% (inactive).

In the case of `CS(=O)(=O)c1ccc([C@@H](O)[C@@H](CO)NC(=O)C(Cl)Cl)cc1`, the efficacy was -14.2% (inactive).

In the case of `O=C(NCCO[N+](=O)[O-])c1cccnc1`, the efficacy is -12.5% (inactive).

Regarding `CCCCCCCCCCCCOCCO`, the efficacy is -11.3% (inactive).

Regarding `O=C(CO)[C@@H](O)[C@H](O)[C@@H](O)CO`, the efficacy was 18.6% (inactive).

For the compound `CC(CCc1ccc2c(c1)OCO2)NN` (stereo not drawn), the efficacy is 17.5% (inactive).

For the compound `CN(C)CCN1CCN(c2cccc(Cl)c2)C1=O`, the efficacy is -56.2% (inactive).

Consider `CC(=O)Oc1ccc(C)cc1`, for which the efficacy was 12.2% (inactive).

`COC(=O)c1cc(Cl)c(NC(C)=O)cc1OC`: the efficacy was -16.3% (inactive).

For `CCCCCCCC(=O)OCC(COC(=O)CCCCCCC)OC(=O)CCCCCCC`, the efficacy was 8.07% (inactive).

`CCC(Cc1c(I)cc(I)c(N)c1I)C(=O)O` (stereo not drawn): the efficacy was -15.6% (inactive).

As for `COc1ccc2c3c1O[C@H]1[C@H](O)CC[C@H]4[C@@H](C2)N(C)CC[C@@]341`, the efficacy was -11.3% (inactive).

On to `C[C@]12Cc3cn[nH]c3C[C@@H]1CC[C@@H]1[C@@H]2CC[C@@]2(C)[C@H]1CC[C@]2(C)O`, for which the efficacy was 8.25% (inactive).

For `Cc1onc(-c2ccccc2)c1C(=O)Cl`, the efficacy was 6.34% (inactive).

For `NC(=S)N/N=C/c1cccnc1`, the efficacy was 12.5% (inactive).

For the compound `COc1ccc(S(=O)(=O)Nc2nnc(CC(C)C)s2)cc1`, the efficacy was -19% (inactive).

On to `Clc1ccccc1N1CCNCC1`, for which the efficacy is -17.1% (inactive).

On to `CC(C)(C)CC(C)(C)c1ccc(O)c(-n2nc3ccccc3n2)c1`, for which the efficacy is 9.19% (inactive).

Consider `O=C(O)[C@@H](O)[C@H](O)[C@H](O)[C@@H](O)C(=O)O`, for which the efficacy is -24.9% (inactive).

For the compound `O=C(Oc1ccccc1C(=O)O)c1ccccc1O`, the efficacy was 10% (inactive).

Take `Clc1cccc(Cl)c1NC1=NCCN1`: the efficacy was -12.5% (inactive).

For the compound `O=C(N/N=C/c1ccccc1O)c1ccncc1`, the efficacy is 66.8% (inactive).

Take `CCOC(=O)c1ccc(N)cc1`: the efficacy is 26.1% (inactive).

Regarding `CCCCCC=CCC=CCCCCCCCC(=O)OCC`, the efficacy was 15.2% (inactive).

With `O=C(C1CCCCC1)N1CC(=O)N2CCCc3ccccc3C2C1` (stereo not drawn), the efficacy was 76.1% (inactive).

For the compound `C[N+](C)(C)CCOC(N)=O`, the efficacy was 12.2% (inactive).

With `CCN[C@H]1CN(CCCOC)S(=O)(=O)c2sc(S(N)(=O)=O)cc21`, the efficacy is 16.3% (inactive).

For the compound `NS(=O)(=O)c1ccc(NC(=O)CCC(=O)O)cc1`, the efficacy is 9.25% (inactive).

In the case of `O=C(O)Cn1c(=O)n(Cc2ccc(Br)cc2F)c(=O)c2ccc(Cl)cc21`, the efficacy was -18.1% (inactive).

Take `Cc1ccccc1C(=O)N1CC/C(=N\OS(=O)(=O)O)c2ccc(Cl)cc21`: the efficacy is -25% (inactive).

With `CCOC(=O)C1=C(C)NC(C)=C(C(=O)OC)C1c1cccc([N+](=O)[O-])c1` (stereo not drawn), the efficacy was 20.7% (inactive).

On to `C[C@]12C=CC(=O)C=C1[C@@H](F)C[C@@H]1[C@@H]2[C@@H](O)C[C@@]2(C)[C@H]1CC[C@]2(O)C(=O)CO`, for which the efficacy was 13.6% (inactive).

Take `C[N+]1(CCF)[C@@H]2CC[C@H]1CC(OC(=O)C(O)(c1ccccc1)c1ccccc1)C2` (stereo partly drawn): the efficacy is -17.5% (inactive).

Take `CNC[C@H](O)[C@@H](O)[C@H](O)[C@H](O)CO`: the efficacy was -10.6% (inactive).

In the case of `CCCOc1ccc2c(c1)CC[C@@H]1[C@@H]2CC[C@]2(C)C(OC)CC[C@@H]12` (stereo partly drawn), the efficacy is -11.2% (inactive).

As to `CCCCOC(=O)c1ccc(O)cc1`, the efficacy was -26.2% (inactive).

Turning to `O=C(O)Cc1ccc(-c2ccccc2)cc1`, the efficacy was 14.2% (inactive).

The conditions of the next test: Ebola virus entry assay, blue channel fluorescence.
For `CC(=O)O[C@@H]1CC2C3CCc4cc(OC(=O)c5ccccc5)ccc4C3CCC2(C)[C@H]1OC(C)=O` (stereo partly drawn), the call was inactive.

On to `CCOc1ccccc1OCC1CNCCO1` (stereo not drawn), for which the call was inactive.

Consider `N=C(N)N`, for which the compound was classed as inactive.

As to `CS(=O)(=O)c1ccc([C@@H](O)[C@@H](CO)NC(=O)C(Cl)Cl)cc1`, the call was inactive.

Consider `O=C(NCCO[N+](=O)[O-])c1cccnc1`, for which the result was inactive.

In the case of `CCCCCCCCCCCCOCCO`, the result was inactive.

Turning to `O=C(CO)[C@@H](O)[C@H](O)[C@@H](O)CO`, the compound was classed as inactive.

On to `CC(CCc1ccc2c(c1)OCO2)NN` (stereo not drawn), for which the outcome was inactive.

On to `CN(C)CCN1CCN(c2cccc(Cl)c2)C1=O`, for which the outcome was inactive.

Take `CC(=O)Oc1ccc(C)cc1`: the compound was classed as inactive.

For the compound `COC(=O)c1cc(Cl)c(NC(C)=O)cc1OC`, the compound was called inactive.

On to `CCCCCCCC(=O)OCC(COC(=O)CCCCCCC)OC(=O)CCCCCCC`, for which the compound was called inactive.

Take `CCC(Cc1c(I)cc(I)c(N)c1I)C(=O)O` (stereo not drawn): the outcome was inactive.

Consider `COc1ccc2c3c1O[C@H]1[C@H](O)CC[C@H]4[C@@H](C2)N(C)CC[C@@]341`, for which the compound was called inactive.

As to `C[C@]12Cc3cn[nH]c3C[C@@H]1CC[C@@H]1[C@@H]2CC[C@@]2(C)[C@H]1CC[C@]2(C)O`, the result was inactive.

As for `Cc1onc(-c2ccccc2)c1C(=O)Cl`, the call was inactive.

Consider `NC(=S)N/N=C/c1cccnc1`, for which the result was inactive.

`COc1ccc(S(=O)(=O)Nc2nnc(CC(C)C)s2)cc1`: the result was inactive.

With `Clc1ccccc1N1CCNCC1`, the outcome was inactive.

With `CC(C)(C)CC(C)(C)c1ccc(O)c(-n2nc3ccccc3n2)c1`, the result was inactive.

As to `O=C(O)[C@@H](O)[C@H](O)[C@H](O)[C@@H](O)C(=O)O`, the call was inactive.

For `O=C(Oc1ccccc1C(=O)O)c1ccccc1O`, the result was inactive.

For the compound `Clc1cccc(Cl)c1NC1=NCCN1`, the compound was classed as inactive.

As for `O=C(N/N=C/c1ccccc1O)c1ccncc1`, the call was inactive.

Take `CCOC(=O)c1ccc(N)cc1`: the compound was classed as inactive.

Regarding `CCCCCC=CCC=CCCCCCCCC(=O)OCC`, the compound was classed as inactive.

With `O=C(C1CCCCC1)N1CC(=O)N2CCCc3ccccc3C2C1` (stereo not drawn), the result was inactive.

On to `C[N+](C)(C)CCOC(N)=O`, for which the result was inactive.

As to `CCN[C@H]1CN(CCCOC)S(=O)(=O)c2sc(S(N)(=O)=O)cc21`, the outcome was inactive.

Regarding `NS(=O)(=O)c1ccc(NC(=O)CCC(=O)O)cc1`, the outcome was inactive.

Consider `O=C(O)Cn1c(=O)n(Cc2ccc(Br)cc2F)c(=O)c2ccc(Cl)cc21`, for which the compound was classed as inactive.

In the case of `Cc1ccccc1C(=O)N1CC/C(=N\OS(=O)(=O)O)c2ccc(Cl)cc21`, the result was inactive.

For the compound `CCOC(=O)C1=C(C)NC(C)=C(C(=O)OC)C1c1cccc([N+](=O)[O-])c1` (stereo not drawn), the call was inactive.

Turning to `C[C@]12C=CC(=O)C=C1[C@@H](F)C[C@@H]1[C@@H]2[C@@H](O)C[C@@]2(C)[C@H]1CC[C@]2(O)C(=O)CO`, the result was inactive.

In the case of `C[N+]1(CCF)[C@@H]2CC[C@H]1CC(OC(=O)C(O)(c1ccccc1)c1ccccc1)C2` (stereo partly drawn), the compound was classed as inactive.

On to `CNC[C@H](O)[C@@H](O)[C@H](O)[C@H](O)CO`, for which the compound was called inactive.

Turning to `CCCOc1ccc2c(c1)CC[C@@H]1[C@@H]2CC[C@]2(C)C(OC)CC[C@@H]12` (stereo partly drawn), the compound was classed as inactive.

`CCCCOC(=O)c1ccc(O)cc1`: the result was inactive.

Regarding `O=C(O)Cc1ccc(-c2ccccc2)cc1`, the outcome was inactive.
